What was measured:
Assay in all cases: PBM binding z-score (relative to random genomic background probes); higher = stronger binding; sequences stand for … in GC…GCGATTGACAGCGTAGAATGAAGG
[1] = system: FXR:RXRa (NR concentration 270 nM, RXRa partner concentration 90 nM)
Method in brief: (§1)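 Random background probes are the reference for binding z-scores. These scores derive from regression-normalized fluorescence on custom Agilent 4×180K protein-binding microarrays incubated 1 h with ligand-free nuclear receptor dimers. Binding was detected with antibodies against each partner (one per run).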

[2] = system: LXRa:RXRa (NR concentration 270 nM, RXRa partner concentration 90 nM)
Method in brief: as §1

[3] = system: LXRa homodimer (NR concentration 270 nM)
Method in brief: as §1

[4] = system: LXRb:RXRa (NR concentration 270 nM, RXRa partner concentration 90 nM)
Method in brief: as §1

[5] = system: LXRb homodimer (NR concentration 270 nM)
Method in brief: as §1

[6] = system: PPARa:RXRa (NR concentration 270 nM, RXRa partner concentration 90 nM)
Method in brief: as §1

[7] = system: PPARg:RXRa (NR concentration 180 nM, RXRa partner concentration 90 nM)
Method in brief: as §1

[8] = system: PPARg:RXRa 270nM:90nM, anti-RXR (NR concentration 270 nM, RXRa partner concentration 90 nM)
Method in brief: as §1

[9] = system: PPARg:RXRa 30nM:10nM, anti-RXR (NR concentration 30 nM, RXRa partner concentration 10 nM)
Method in brief: as §1

[10] = system: PPARg:RXRa 90nM:30nM, anti-RXR (NR concentration 90 nM, RXRa partner concentration 30 nM)
Method in brief: as §1

[11] = system: PPARg:RXRa DBDmut IVT, anti-RXR (DBD mutation: RXRa K156A/R161A, NR concentration 270 nM, RXRa partner concentration 90 nM)
Method in brief: as §1

[12] = system: PPARg:RXRa IVT, anti-PPARg (NR concentration 270 nM, RXRa partner concentration 90 nM)
Method in brief: as §1

[13] = system: PPARg DBDmut IVT, anti-PPARg (DBD mutation: PPARg1 K132A/R137A, NR concentration 270 nM)
Method in brief: as §1

[14] = system: PPARg homodimer (NR concentration 180 nM)
Method in brief: as §1

[15] = system: PXR:RXRa (NR concentration 270 nM, RXRa partner concentration 90 nM)
Method in brief: as §1

[16] = system: PXR homodimer (NR concentration 270 nM)
Method in brief: as §1

[17] = system: RARa:RXR (NR concentration 270 nM, RXRa partner concentration 90 nM)
Method in brief: as §1

[18] = system: RARa homodimer (NR concentration 270 nM)
Method in brief: as §1

[19] = system: RARb:RXRa (NR concentration 270 nM, RXRa partner concentration 90 nM)
Method in brief: as §1

Work on ATATCTAGGTTAGGGTCATTCAGAAAGTAGGGAA yielded a PBM binding z-score [1] of 4.54, a PBM binding z-score [2] of 4.26 and a PBM binding z-score [3] of 1.73. The PBM binding z-score [4] was 4.39, the PBM binding z-score [5] was 2.24 and the PBM binding z-score [6] was 5.65. For the same sequence, the PBM binding z-score [7] was 7.73, the PBM binding z-score [8] was 6.5 and the PBM binding z-score [9] was 4.33. It also gave a PBM binding z-score [10] of 6.58, a PBM binding z-score [11] of 6.71 and a PBM binding z-score [12] of 6.95. The PBM binding z-score [13] was 2.23, the PBM binding z-score [14] was 3.98 and the PBM binding z-score [15] was 4.33. It also gave a PBM binding z-score [16] of 2.01, a PBM binding z-score [17] of 4.78 and a PBM binding z-score [18] of 2.98. For the same sequence, the PBM binding z-score [19] was 3.43.
With ATATGTAGGTTAGGGTCGTTCAGAAAGTAGGGAA the PBM binding z-score [1] was 2.59, the PBM binding z-score [2] was 2.54 and the PBM binding z-score [3] was 0.724. For the same sequence, the PBM binding z-score [4] was 3.09, the PBM binding z-score [5] was 1.65 and the PBM binding z-score [6] was 4.31. It also gave a PBM binding z-score [7] of 5.88, a PBM binding z-score [8] of 4.99 and a PBM binding z-score [9] of 2.44. It also gave a PBM binding z-score [10] of 4.12, a PBM binding z-score [11] of 6.06 and a PBM binding z-score [12] of 6.47. The PBM binding z-score [13] was 2.98, the PBM binding z-score [14] was 2.38 and the PBM binding z-score [15] was 2.11. It also gave a PBM binding z-score [16] of 1.67, a PBM binding z-score [17] of 2.37 and a PBM binding z-score [18] of 1.51. For the same sequence, the PBM binding z-score [19] was 1.92.
CGAACTAGGTCAAAGGACAGTTAAAGGCGACGTA showed a PBM binding z-score [1] of 4.01, a PBM binding z-score [2] of 2.69 and a PBM binding z-score [3] of 0.333. For the same sequence, the PBM binding z-score [4] was 1.95, the PBM binding z-score [5] was -0.158 and the PBM binding z-score [6] was 5.58. It also gave a PBM binding z-score [7] of 10.5, a PBM binding z-score [8] of 8.8 and a PBM binding z-score [9] of 7.97. The PBM binding z-score [10] was 9.57, the PBM binding z-score [11] was 7.76 and the PBM binding z-score [12] was 8.44. It also gave a PBM binding z-score [13] of 1.12, a PBM binding z-score [14] of 2.07 and a PBM binding z-score [15] of 1.32. For the same sequence, the PBM binding z-score [16] was 0.165, the PBM binding z-score [17] was 2.42 and the PBM binding z-score [18] was 0.332. For the same sequence, the PBM binding z-score [19] was 4.
For CGGACTAGGTCAAAGGACAGTGAAAGGCGACGTA, the PBM binding z-score [1] was 3.87, the PBM binding z-score [2] was 2.49 and the PBM binding z-score [3] was -0.041. The PBM binding z-score [4] was 1.67, the PBM binding z-score [5] was -0.542 and the PBM binding z-score [6] was 4.93. For the same sequence, the PBM binding z-score [7] was 10.2, the PBM binding z-score [8] was 8.4 and the PBM binding z-score [9] was 8.49. The PBM binding z-score [10] was 9.55, the PBM binding z-score [11] was 7.7 and the PBM binding z-score [12] was 7.9. It also gave a PBM binding z-score [13] of 0.294, a PBM binding z-score [14] of 1.67 and a PBM binding z-score [15] of 1.11. The PBM binding z-score [16] was -0.218, the PBM binding z-score [17] was 2.41 and the PBM binding z-score [18] was 0.208. The PBM binding z-score [19] was 3.69.
CGAACTAGGTGAAAGGACAGTGAAAGGCGACGTA was tested, and the PBM binding z-score [1] was -0.276, the PBM binding z-score [2] was -0.418 and the PBM binding z-score [3] was -0.4. For the same sequence, the PBM binding z-score [4] was -0.115, the PBM binding z-score [5] was -0.863 and the PBM binding z-score [6] was 4.46. For the same sequence, the PBM binding z-score [7] was 8.84, the PBM binding z-score [8] was 7.7 and the PBM binding z-score [9] was 6.77. For the same sequence, the PBM binding z-score [10] was 8.31, the PBM binding z-score [11] was 7.36 and the PBM binding z-score [12] was 7.28. For the same sequence, the PBM binding z-score [13] was 1.83, the PBM binding z-score [14] was 1.93 and the PBM binding z-score [15] was -0.398. The PBM binding z-score [16] was -0.114, the PBM binding z-score [17] was -0.0573 and the PBM binding z-score [18] was -0.695. It also gave a PBM binding z-score [19] of 1.54.
CGAACTAGGTCACCAGGTCAGTGAAGAGGTTGGA showed a PBM binding z-score [1] of 4.69, a PBM binding z-score [2] of 3.38 and a PBM binding z-score [3] of 0.525. The PBM binding z-score [4] was 2.7, the PBM binding z-score [5] was -0.48 and the PBM binding z-score [6] was 5.78. It also gave a PBM binding z-score [7] of 9.48, a PBM binding z-score [8] of 7.31 and a PBM binding z-score [9] of 5.4. The PBM binding z-score [10] was 7.06, the PBM binding z-score [11] was 8.35 and the PBM binding z-score [12] was 8.61. It also gave a PBM binding z-score [13] of 0.92, a PBM binding z-score [14] of 2.94 and a PBM binding z-score [15] of 3.16. It also gave a PBM binding z-score [16] of 0.301, a PBM binding z-score [17] of 4.36 and a PBM binding z-score [18] of 1.02. It also gave a PBM binding z-score [19] of 4.61.
Work on CGAGCTAGGTCAAAGGACAGTGAAAGGCGACGTA yielded a PBM binding z-score [1] of 4.09, a PBM binding z-score [2] of 2.67 and a PBM binding z-score [3] of -0.157. For the same sequence, the PBM binding z-score [4] was 1.53, the PBM binding z-score [5] was -0.726 and the PBM binding z-score [6] was 3.86. The PBM binding z-score [7] was 5.44, the PBM binding z-score [8] was 6.04 and the PBM binding z-score [9] was 3.68. It also gave a PBM binding z-score [10] of 5.95, a PBM binding z-score [11] of 3.53 and a PBM binding z-score [12] of 3.85. It also gave a PBM binding z-score [13] of -0.971, a PBM binding z-score [14] of 1.2 and a PBM binding z-score [15] of 1.01. For the same sequence, the PBM binding z-score [16] was -0.591, the PBM binding z-score [17] was 2.39 and the PBM binding z-score [18] was -0.312. The PBM binding z-score [19] was 4.04.
ATATGTAGGTTAGGGTCATCCAGAAAGTAGGGAA showed a PBM binding z-score [1] of 5.11, a PBM binding z-score [2] of 4.21 and a PBM binding z-score [3] of 1.16. For the same sequence, the PBM binding z-score [4] was 4.31, the PBM binding z-score [5] was 1.44 and the PBM binding z-score [6] was 5.62. The PBM binding z-score [7] was 8.03, the PBM binding z-score [8] was 6.66 and the PBM binding z-score [9] was 4.94. The PBM binding z-score [10] was 6.67, the PBM binding z-score [11] was 6.49 and the PBM binding z-score [12] was 6.96. For the same sequence, the PBM binding z-score [13] was 3.77, the PBM binding z-score [14] was 6.33 and the PBM binding z-score [15] was 4.46. For the same sequence, the PBM binding z-score [16] was 1.88, the PBM binding z-score [17] was 5.12 and the PBM binding z-score [18] was 2.64. It also gave a PBM binding z-score [19] of 3.55.
Sequence CGAACTAGTTCACCAGGACAGTGAAGAGGTTGGA has a PBM binding z-score [1] of 0.244, a PBM binding z-score [2] of 0.23 and a PBM binding z-score [3] of -0.131. The PBM binding z-score [4] was -0.137, the PBM binding z-score [5] was -0.531 and the PBM binding z-score [6] was 0.836. It also gave a PBM binding z-score [7] of 0.543, a PBM binding z-score [8] of 0.354 and a PBM binding z-score [9] of -0.289. It also gave a PBM binding z-score [10] of -0.0706, a PBM binding z-score [11] of 1.56 and a PBM binding z-score [12] of 1.11. For the same sequence, the PBM binding z-score [13] was 0.126, the PBM binding z-score [14] was -0.235 and the PBM binding z-score [15] was 0.423. The PBM binding z-score [16] was 0.241, the PBM binding z-score [17] was 0.0691 and the PBM binding z-score [18] was -0.106. For the same sequence, the PBM binding z-score [19] was 1.7.

From the supplement of paper PMC6555819
